Experimental data taken from publication PMC4336329 (PLoS ONE, 2015).
Screen size: about 310,000 compounds; about 14,000 (4.5%) showed an effect of 50% or more. The effect is printed as a negative number. Only a selection was taken, and strong results are over-represented in it overall.

Target: human ether-à-go-go-related gene (hERG) potassium channel (human, UniProt Q12809)
Experiment: primary screen, population patch clamp on CHO cells stably expressing hERG; higher = less effect of the substance
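Note: peak tail current of the secondary pulse compared with the same well before compound.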

Sequence of human ether-à-go-go-related gene (hERG) potassium channel (Q12809 whole entry, looked up): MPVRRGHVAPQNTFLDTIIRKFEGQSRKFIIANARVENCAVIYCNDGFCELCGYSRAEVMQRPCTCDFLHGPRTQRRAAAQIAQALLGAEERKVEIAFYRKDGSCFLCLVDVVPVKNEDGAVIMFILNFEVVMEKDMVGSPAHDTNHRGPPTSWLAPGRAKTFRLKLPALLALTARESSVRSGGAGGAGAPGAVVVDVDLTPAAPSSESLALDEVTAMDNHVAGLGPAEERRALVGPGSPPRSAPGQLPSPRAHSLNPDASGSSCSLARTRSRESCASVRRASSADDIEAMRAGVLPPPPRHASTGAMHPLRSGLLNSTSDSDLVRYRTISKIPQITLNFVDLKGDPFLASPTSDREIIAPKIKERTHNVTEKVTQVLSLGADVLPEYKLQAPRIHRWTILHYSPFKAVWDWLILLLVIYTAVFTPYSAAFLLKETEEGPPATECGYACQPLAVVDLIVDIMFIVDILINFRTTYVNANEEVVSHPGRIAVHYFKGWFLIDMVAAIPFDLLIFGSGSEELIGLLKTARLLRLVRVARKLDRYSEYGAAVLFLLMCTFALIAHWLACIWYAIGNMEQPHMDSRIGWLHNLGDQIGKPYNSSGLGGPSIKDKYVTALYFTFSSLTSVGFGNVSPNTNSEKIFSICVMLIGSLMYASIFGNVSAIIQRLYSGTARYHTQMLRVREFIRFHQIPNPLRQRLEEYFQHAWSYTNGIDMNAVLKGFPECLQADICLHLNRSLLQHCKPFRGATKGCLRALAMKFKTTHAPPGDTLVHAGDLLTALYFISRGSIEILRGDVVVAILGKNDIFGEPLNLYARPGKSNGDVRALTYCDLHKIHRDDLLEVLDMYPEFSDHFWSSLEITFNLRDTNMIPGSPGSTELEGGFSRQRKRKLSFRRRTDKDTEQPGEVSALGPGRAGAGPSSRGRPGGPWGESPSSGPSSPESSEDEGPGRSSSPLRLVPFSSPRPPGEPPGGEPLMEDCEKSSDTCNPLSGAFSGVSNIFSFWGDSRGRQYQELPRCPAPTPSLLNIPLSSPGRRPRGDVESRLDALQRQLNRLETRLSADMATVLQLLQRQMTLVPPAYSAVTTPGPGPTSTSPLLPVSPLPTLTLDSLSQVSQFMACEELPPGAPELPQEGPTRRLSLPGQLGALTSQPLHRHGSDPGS

Row | SMILES | hERG current change (%, negative = inhibition) at 10uM [%]
1 | CCOc1cc(/C=C2\SC(=S)N(NS(=O)(=O)c3ccccc3)C2=O)ccc1O | 8.33
2 | CC(C)(C)c1ccc(C(=O)NCCCn2ccnc2)cc1.Cl | -11
3 | CS(=O)(=O)N(CC(=O)NCCSCc1cccc(Cl)c1)c1ccccc1F | -20.2
4 | COc1ccc(-n2c(SCC(=O)Nc3nccs3)nc3c(c2=O)SC(C)C3)cc1 (centres unmarked) | -13.5
5 | Clc1ccc(OCCCNCc2ccccc2)c(Br)c1.O=C(O)C(=O)O | -64.4
6 | CCOc1ccccc1OCCOCCN1CCN(Cc2ccccc2)CC1.O=C(O)C(=O)O | -48.5
7 | O=C(COc1ccccc1)NCc1n[nH]c(=S)n1-c1ccccc1 | 17.5
8 | COc1cc(CN2CCN(Cc3ccc4cc(F)ccc4n3)CC2CCO)cc(OC)c1 (centres unmarked) | -64.4
9 | C[C@@H](C(=O)O)[C@@H]1C[C@@]1(C)[C@@H](NC(=O)OCc1ccccc1)c1ccccc1 | 16.8
10 | CCOc1ccc(OCC(=O)Nc2ccc(S(=O)(=O)Nc3cc(C)nc(C)n3)cc2)cc1 | 16.4
11 | COc1cc(NC(=O)c2ccc(NS(=O)(=O)c3c(C)noc3C)cc2)cc(OC)c1 | 1.03
12 | Cc1ccc(CN2CC(C(=O)OCc3ccccc3Cl)CC2=O)cc1 (centres unmarked) | 0.354
13 | CCCSCCCNC(=O)CN1C(=O)COc2ccc(S(=O)(=O)N3CCCC3)cc21 | 2.87
14 | CC(NC(=O)c1ccccc1OC(F)F)c1ccc(-n2ccnc2)cc1 (centres unmarked) | -55
15 | CCCN1C2CCCC1CC(NC(=O)c1ccc(Br)cc1)C2 (centres unmarked) | -66.3
16 | Cc1ccc(Cn2c(=N)c(C(=O)NCc3ccco3)cc3c(=O)n4ccccc4nc32)cc1 | -79.8
17 | O=c1c2[nH]c3ccccc3c2ncn1CCN1CCNCC1 | 4.97
18 | COc1ccc(C2c3ccc4ccccc4c3Oc3ncn(CCN(C)C)c(=N)c32)cc1 (centres unmarked) | -77.2
19 | O=C(NCCc1ccccc1)C(=S)N1CCCCC1 | 9.48
20 | CC(C)N1CCN(C(=O)c2ccc([N+](=O)[O-])cc2)CC1 | -39.8
21 | O=C(CSc1nnc(-c2ccncc2)n1-c1ccccc1)Nc1ccc(C(=O)O)cc1 | 25.5
22 | O=C(Cc1ccccc1)Nc1ncccc1Cl | 6.6
23 | CC(Sc1nnc(N)s1)C(=O)NCc1ccc2c(c1)OCO2 (centres unmarked) | 0.709
